# Reference: PubChem BioAssay AID1159580 (chemical genetic matrix, 2015)
# Several values for one entry are separate records, joined by “and”; a condition that tells them apart may be missing. Equal entries are not always repeated. The campaign covered roughly 5,500 compounds. About 2,000 (36%) were called active. Inconclusive results (about 18%) are left out. Some of the results follow. Unmarked numbers belong to inactive results. Rule as the data show it: active = normalized growth mostly below about 0.91 (no sharp cut-off); inconclusive = no clear call, values can overlap the other calls; inactive = mostly above about 0.92.
# Assay: chemical genetic growth profiling, strain panel (AID 1159580);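 also: tested at 20 µM; growth read once vehicle control cultures reached saturation at 30 °C; 1 = growth at the plate median or of vehicle wells; lower values mean less growth of the strain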
# Conditions: S. cerevisiae deletion strains, growth OD
smiles,measurement,setting,value
CC(C)CCCC(C)C1CCC2C3=CC[C@H]4C[C@@H](O)CC[C@]4(C)C3CC[C@@]21C (some centres not stated),normalized growth,"locus YAL021C, strain ccr4, hits give low values",0.965
same,normalized growth,"locus YAL026C, strain drs2, hits give low values",0.965
same,normalized growth,"locus YAL030W, strain snc1, hits give low values",0.985
same,normalized growth,"locus YBL061C, strain skt5, hits give low values",0.991
same,normalized growth,"locus YBR009C, strain hhf1, hits give low values",1.02
same,normalized growth,"locus YBR021W, strain FUR4, hits give low values",1.02
same,normalized growth,"locus YBR023C, strain chs3, hits give low values",0.961
same,normalized growth,"locus YBR171W, strain sec66, hits give low values",0.968
same,normalized growth,"locus YBR229C, strain ROT2, hits give low values",1.02
same,normalized growth,"locus YBR231C, strain swc5, hits give low values",0.967
same,normalized growth,"locus YBR279W, strain paf1, hits give low values",0.991
same,normalized growth,"locus YCL011C, strain gbp2, hits give low values",0.974
same,normalized growth,"locus YCL016C, strain dcc1, hits give low values",0.979
same,normalized growth,"locus YCL029C, strain bik1, hits give low values",0.994
same,normalized growth,"locus YCL061C, strain MRC1, hits give low values",0.986
same,normalized growth,"locus YCL069W, strain vba3, hits give low values",0.989
same,normalized growth,"locus YCR088W, strain abp1, hits give low values",0.983
same,normalized growth,"locus YDL005C, strain med2, hits give low values",0.997
same,normalized growth,"locus YDL035C, strain GPR1, hits give low values",0.996
same,normalized growth,"locus YDL040C, strain nat1, hits give low values",0.965
same,normalized growth,"locus YDL074C, strain BRE1, hits give low values",0.965
same,normalized growth,"locus YDL101C, strain DUN1, hits give low values",1.02
same,normalized growth,"locus YDL185W, strain tfp1, hits give low values",1
same,normalized growth,"locus YDL192W, strain arf1, hits give low values",0.981
same,normalized growth,"locus YDR001C, strain nth1, hits give low values",0.985
same,normalized growth,"locus YDR069C, strain doa4, hits give low values",0.98
same,normalized growth,"locus YDR101C, strain arx1, hits give low values",0.988
same,normalized growth,"locus YDR137W, strain rgp1, hits give low values",0.823 (active)
same,normalized growth,"locus YDR150W, strain NUM1, hits give low values",1.04
same,normalized growth,"locus YDR159W, strain sac3, hits give low values",1.01
same,normalized growth,"locus YDR162C, strain NBP2, hits give low values",0.958
same,normalized growth,"locus YDR195W, strain ref2",1.03
same,normalized growth,"locus YDR297W, strain sur2, hits give low values",0.975
same,normalized growth,"locus YDR318W, strain mcm21, hits give low values",1.01
same,normalized growth,"locus YDR334W, strain swr1, hits give low values",0.948
same,normalized growth,"locus YDR335W, strain msn5, hits give low values",0.967
same,normalized growth,"locus YDR388W, hits give low values",0.994
same,normalized growth,"locus YDR392W, strain spt3, hits give low values",0.863
same,normalized growth,"locus YDR502C, strain sam2, hits give low values",0.977
same,normalized growth,"locus YEL003W, strain gim4, hits give low values",0.976
same,normalized growth,"locus YEL037C, strain rad23, hits give low values",0.975
same,normalized growth,"locus YEL061C, strain CIN8 (second series), hits give low values",0.978
same,normalized growth,"locus YEL061C, strain CIN8, hits give low values",1.01
same,normalized growth,"locus YER015W, strain faa2, hits give low values",0.985
same,normalized growth,"locus YER016W, strain bim1, hits give low values",0.998
same,normalized growth,"locus YER110C, hits give low values",0.985
same,normalized growth,"locus YER111C, strain swi4, hits give low values",0.977
same,normalized growth,"locus YER155C, strain BEM2 (second series), hits give low values",0.973
same,normalized growth,"locus YER155C, strain BEM2, hits give low values",1.01
same,normalized growth,"locus YER167W, strain BCK2, hits give low values",1.06
same,normalized growth,"locus YFR010W, strain ubp6, hits give low values",0.983
same,normalized growth,"locus YGL078C, strain dbp3, hits give low values",0.982
same,normalized growth,"locus YGL086W, strain mad1, hits give low values",0.996
same,normalized growth,"locus YGL167C, strain pmr1, hits give low values",0.98
same,normalized growth,"locus YGL173C, strain kem1, hits give low values",0.968
same,normalized growth,"locus YGL227W, strain vid30, hits give low values",0.991
same,normalized growth,"locus YGL240W, strain doc1, hits give low values",0.984
same,normalized growth,"locus YGL248W, strain PDE1, hits give low values",1.03
same,normalized growth,"locus YGL253W, strain hxk2, hits give low values",0.909 (active)
same,normalized growth,"locus YGR135W, strain pre9, hits give low values",0.982
same,normalized growth,"locus YGR252W, strain gcn5, hits give low values",0.944
same,normalized growth,"locus YHR013C, strain ard1, hits give low values",0.957
same,normalized growth,"locus YHR027C, strain rpn1, hits give low values",0.973
same,normalized growth,"locus YHR030C, strain SLT2, hits give low values",1.01 and 0.993
same,normalized growth,"locus YHR079C, strain IRE1 (second series), hits give low values",1
same,normalized growth,"locus YHR079C, strain IRE1, hits give low values",1.02
same,normalized growth,"locus YHR094C, strain hxt1, hits give low values",0.988
same,normalized growth,"locus YHR129C, strain ARP1, hits give low values",1.01
same,normalized growth,"locus YHR142W, strain chs7, hits give low values",0.886
same,normalized growth,"locus YHR200W, strain rpn10, hits give low values",1.01
same,normalized growth,"locus YIL066C, strain RNR3, hits give low values",1.03
same,normalized growth,"locus YIL073C, strain SPO22, hits give low values",1.05
same,normalized growth,"locus YIL125W, strain kgd1, hits give low values",0.999
same,normalized growth,"locus YIR030C, strain dcg1, hits give low values",0.994
same,normalized growth,"locus YJL092W, strain hpr5, hits give low values",0.976
same,normalized growth,"locus YJL095W, strain BCK1 (second series), hits give low values",0.991
same,normalized growth,"locus YJL095W, strain BCK1, hits give low values",0.946 and 1
same,normalized growth,"locus YJL115W, strain asf1, hits give low values",0.966
same,normalized growth,"locus YJL129C, strain trk1, hits give low values",0.905
same,normalized growth,"locus YJL134W, strain LCB3, hits give low values",0.989
same,normalized growth,"locus YJL154C, strain vps35, hits give low values",0.995
same,normalized growth,"locus YJL164C, strain tpk1, hits give low values",0.956
same,normalized growth,"locus YJL166W, strain qcr8, hits give low values",0.971
same,normalized growth,"locus YJL168C, strain set2, hits give low values",0.995
same,normalized growth,"locus YJL187C, strain SWE1 (second series), hits give low values",0.994
same,normalized growth,"locus YJL187C, strain SWE1, hits give low values",0.985
same,normalized growth,"locus YJR043C, strain POL32, hits give low values",1.05
